Screening data (PubChem)
Shown are actives, neighbours in structure and some others; about 1.8% of the full set was active somewhere.
Fam108B counter – blocks mouse Fam108B hydrolase in RBBP9 counter-screen; inhibition, % at 9.51 µM; hit rate 0.33% among 300,000; recombinant Fam108B, FP-Rh probe fluorescence polarization;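 active means inhibition above the screen mean inhibition plus 3 SD, computed separately per campaign, cut at about 18% in these data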;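 further: inhibitors lower polarization as less probe binds the enzyme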
PME-1 primary – blocks human protein phosphatase methylesterase 1. Q9Y570. recombinant PME-1, FP-Rh probe fluorescence polarization. inhibition, % at 5.9 µM. hit rate 0.53% among 320,000;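 active means inhibition above the campaign mean of all compounds plus 3 SD, cut at about 26% in these data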;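 further: competitive labeling of PME-1 active site by serine hydrolase directed probe; 0% = PME-1 with DMSO and 100% = wells lacking PME-1 enzyme; inhibitors block probe labeling so polarization falls and inhibition rises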
PAD4 inh – PAD4 (human) enzyme inhibition. recombinant PAD4, RCA probe fluorescence polarization. inhibition, % at 6.36 µM. hit rate 0.41% among 330,000. AID 485272;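 active means percent inhibition above a cutoff equal to the mean of all tested compounds plus 3 SD, cut at about 15% in these data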;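 further: 0% = PAD4 with RCA probe and DMSO and 100% = probe without PAD4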
LYPLA2 inh – LYPLA2 (human) inhibition in PME1 counter-screen; AID 2177; inhibition, % at 5.9 µM; O95372; hit rate 0.38% among 320,000; recombinant LYPLA2, FP-Rh probe fluorescence polarization;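 active means inhibition above the screen-wide mean plus 3 SD, limit set per campaign, cut at about 26% in these data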;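 further: 0% = LYPLA2 with DMSO and 100% = wells lacking LYPLA2 enzyme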
Target sequence (O95372 whole entry, looked up): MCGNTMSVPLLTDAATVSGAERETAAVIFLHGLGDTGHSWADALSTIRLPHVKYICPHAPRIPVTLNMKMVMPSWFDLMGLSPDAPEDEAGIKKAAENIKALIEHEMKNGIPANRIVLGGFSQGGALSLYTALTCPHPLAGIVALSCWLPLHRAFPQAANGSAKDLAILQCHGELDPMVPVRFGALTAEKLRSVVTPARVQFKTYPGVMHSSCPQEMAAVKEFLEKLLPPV
LYPLA1 inh – blocks human lysophospholipase 1, a PME1 counter-screen. O75608. recombinant LYPLA1, FP-Rh probe fluorescence polarization. inhibition, % at 5.9 µM. hit rate 0.16% among 320,000. AID 2174;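 active means inhibition above the mean of all tested compounds plus 3 SD, set per campaign, cut at about 14% in these data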;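 further: inhibitors block serine hydrolase probe labeling of LYPLA1 so polarization falls; 0% = enzyme with DMSO and 100% = wells lacking LYPLA1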
Target sequence (O75608 whole entry, looked up): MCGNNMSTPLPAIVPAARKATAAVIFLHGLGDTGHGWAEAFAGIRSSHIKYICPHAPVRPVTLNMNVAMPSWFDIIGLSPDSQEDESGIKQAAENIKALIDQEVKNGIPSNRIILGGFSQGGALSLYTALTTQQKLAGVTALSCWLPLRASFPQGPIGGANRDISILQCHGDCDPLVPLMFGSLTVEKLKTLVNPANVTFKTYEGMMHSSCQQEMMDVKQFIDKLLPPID
GSTO1 counter – GSTO1 inhibition, counter-screen for RBBP9 inhibitors; P78417; recombinant GSTO1, activity-based probe fluorescence polarization; inhibition, % at 5.96 µM; hit rate 1.1% among 300,000; AID 1974;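 active means inhibition above the campaign mean inhibition plus 3 SD, cut at about 35% in these data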;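 further: 0% = GSTO1-1 with DMSO and 100% = wells lacking GSTO1-1 enzyme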
GSTO1 inh conf – confirmation of human GSTO1 inhibitors. AID 2176. shares compounds with GSTO1 counter. inhibition, % at 5.96 µM. recombinant GSTO1, probe fluorescence polarization. hit rate 54% among 2,400;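 active means inhibition above the primary screen's cutoff, its mean inhibition plus 3 SD, cut at about 35% in these data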;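 further: loss of polarization as inhibitors block binding of rhodamine sulfonate ester activity probe; 0% = GSTO1 with DMSO and 100% = wells lacking GSTO1 enzyme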
GSTO1 recomb ABPP – GSTO1 (human) inhibition by gel ABPP; shares compounds with GSTO1 counter; recombinant GSTO1, gel ABPP SE-Rh probe fluorescence; inhibition, % at 1 µM; hit rate 30% among 130;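 active means inhibition of the enzyme GSTO1 above about 75%, limit read from the data; inactive means inhibition below that limit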
LYPLA1 confirm – counter-screen for PME1 inhibitors: confirmation of human LYPLA1 inhibitors; shares compounds with LYPLA1 inh; hit rate 69% among 480; AID 2233; inhibition, % at 5.9 µM; recombinant LYPLA1, FP-Rh probe fluorescence polarization;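 active means mean inhibition across replicates above the hit cutoff set in the primary screen, cut at about 15% in these data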;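 further: loss of FP-Rh probe labeling of LYPLA1 seen as lower polarization; 0% = LYPLA1 with DMSO and 100% = wells lacking LYPLA1 enzyme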
LYPLA2 confirm – LYPLA2 (human) inhibition, confirmation counter-screen; recombinant LYPLA2, FP-Rh probe fluorescence polarization; inhibition, % at 5.9 µM; shares compounds with LYPLA2 inh; hit rate 72% among 1,100;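 active means mean inhibition across replicates above the hit cutoff set in the primary screen, cut at about 26% in these data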;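 further: blocked labeling of the enzyme by serine hydrolase FP-Rh probe lowers polarization; 0% = enzyme with DMSO and 100% = wells lacking LYPLA2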
PAD4 confirm – confirmation of human PAD4 inhibitors; shares compounds with PAD4 inh; recombinant PAD4, RCA probe fluorescence polarization; inhibition, % at 6.36 µM; hit rate 28% among 1,200; AID 488796;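 active means mean inhibition across replicates above the hit cutoff set by the earlier primary screen, cut at about 15% in these data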;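 further: inhibitors block active-site labeling by the probe so polarization falls; 0% = PAD4 with probe and DMSO and 100% = probe without PAD4 enzyme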
* marks the source's active call; other numbers are inactive results; / = no result shown.

SMILES	Fam108B counter	PME-1 primary	PAD4 inh	LYPLA2 inh	LYPLA1 inh	GSTO1 counter	GSTO1 inh conf	PAD4 confirm	others
COc1cccc(N=Nc2c(C)[nH]n(-c3ccccc3)c2=O)c1	5	4	-1	0	1	1	/	/
CCOc1ccc(-n2ccc(=O)c(C(=O)O)n2)cc1	-1	-2	1	-4	-3	5	/	/
COc1ccc2ccc3c(c2c1)N=CC1(O3)N(C)c2ccccc2C1(C)C (centres undefined)	3	9	59*	8	0	90*	5	6
Nc1ccc2c(c1)C(=O)C(=O)c1ccccc1-2	66*	38*	82*	95*	87*	94*	94*	73*	LYPLA1 confirm=81*;LYPLA2 confirm=92*
COc1cc(/C=C2\C(=O)N(c3ccc(NC(C)=O)cc3)N=C2c2ccccc2)ccc1O	-1	-10	62*	4	-2	76*	27	5
COc1cccc(COc2ccc3c(C)c(Cc4ccccc4)c(=O)oc3c2)c1	-5	-6	3	8	0	1	/	/
COc1cc(OC)c(OC)cc1/C=N/NC(=O)c1cc(-c2cccn2C)n[nH]1	4	3	2	8	6	4	/	/
O=c1[nH]c(O)c(/C=C2\C=Nc3ccc(Br)cc32)[nH]1	2	17	-4	8	36*	2	/	/	LYPLA1 confirm=40*
Cc1ccc2c(c1)c(=O)c1c3n2CCN(C(=O)CCl)C3CC1 (centres undefined)	10	4	30*	1	1	66*	80*	-1	GSTO1 recomb ABPP=63
CC(=O)c1ccc(N2Cc3ccccc3/C2=N\C(=O)Nc2ccccc2)cc1	0	1	-1	1	-3	-3	/	/
O=C(Cn1cnc2ccccc2c1=O)NNC(=O)c1ccccc1	1	2	6	4	1	6	/	/
CN(C)c1ccc(N/C=C/C(=O)c2ccco2)cc1	0	1	23*	-1	-5	61*	7	-2
CC(=O)OCCCNc1cc(Sc2nc3ccccc3s2)c2nonc2c1[N+](=O)[O-]	5	7	-15	-5	1	45*	7	/
CC1=NN(c2ccc(C)cc2C)C(=O)C1C(c1ccccc1O)C1C(=O)N(c2ccc(C)cc2C)N=C1C (centres undefined)	-2	0	45*	5	-1	56*	10	-16
COc1ccccc1Nc1cc2cc(Br)ccc2c(=O)[nH]1	2	-6	34*	-1	-4	42*	12	5
COc1ccccc1-n1cc(C(=O)NCC(=O)N2CCN(Cc3ccccc3)CC2)c2ccccc2c1=O	-5	2	-2	84*	16*	5	/	/	LYPLA1 confirm=22*;LYPLA2 confirm=81*
COc1ccc(/C=C2\SC(=S)N(CCCC(=O)Nc3cccc(C(=O)O)c3)C2=O)cc1OC	0	-3	-8	5	-5	-5	/	/
Cc1ccccc1CC(=O)Nc1ccon1	4	2	4	1	2	2	/	/
COc1ccc(S(=O)(=O)NCc2ccc3c(c2)cc(C)n3C)cc1	4	5	4	0	3	0	/	/
O=C(c1ccc(Cn2c(=S)[nH]c3ccc(N4CCOCC4)cc3c2=O)cc1)N1CCN(c2ccc(F)cc2)CC1	8	10	5	20	1	3	/	/
O=C(C1CCCN(c2ncnc3c2nc2n3CCCCC2)C1)N1CCN(c2ccc(Cl)cc2)CC1 (centres undefined)	3	7	-2	5	4	1	/	/
Cc1cc(=O)n(-c2ccccc2Cl)[nH]1	1	-1	33*	4	4	48*	5	4
COc1ccc(CCNC(=O)CNC(=O)c2ccc(Br)o2)cc1OC	0	-4	-2	-7	-6	15	/	/
CCCC(=Nc1ccc(N)cc1)C1=C(O)C(C(=O)OC)C(C)(C)CC1=O (centres undefined)	16	34*	67*	28*	15*	88*	8	1	LYPLA1 confirm=2;LYPLA2 confirm=5
COc1ccc(/C=N/Nc2nc(C)cc(-c3ccccc3)n2)c(OC)c1	2	6	1	2	-5	8	/	/
SMILES	Fam108B counter	PME-1 primary	PAD4 inh	LYPLA2 inh	LYPLA1 inh	GSTO1 counter	GSTO1 inh conf	PAD4 confirm	others
O=C(NN1C(=O)c2ccccc2NC1c1ccc([N+](=O)[O-])o1)c1ccc(Br)cc1 (centres undefined)	-2	7	-9	4	2	39*	8	/
Cc1cc(NS(=O)(=O)c2ccc(NC(=O)/C=C/c3cccc(Cl)c3)cc2)no1	-3	-7	-5	-8	-13	-12	/	/
COc1ccc2c(c1)CCc1cnc(N)nc1-2	6	3	0	-3	0	2	/	/
COc1ccc(C(=O)c2c(C(F)(F)F)oc3c2C(=O)c2ccccc2C3=O)cc1OC	7	4	34*	0	-4	77*	65*	/
O=[N+]([O-])c1ccc(O)c2cccnc12	-5	7	-1	3	1	9	/	/
Fc1ccc(NC(=S)Nc2cccc3cnccc23)cc1	6	1	-14	2	0	15	/	/
Cc1[nH][nH]c(=O)c1C(c1ccc(-c2cccc(Cl)c2)o1)c1c(C)[nH][nH]c1=O	6	2	44*	2	1	72*	57*	36*
O=C(CCl)N1CCN(S(=O)(=O)c2ccc3ccccc3c2)CC1	-1	4	0	16	4	87*	94*	/	GSTO1 recomb ABPP=88*
Cc1cc(=O)n(CCCc2ccccc2)[nH]1	-4	0	29*	-3	-3	42*	8	-5
CN(CC(=O)Nc1cccc(F)c1)C(=O)c1cc(-c2ccco2)nc2ccccc12	5	-6	-7	-4	-5	22	/	/
COc1ccc(/C=C2\SC(=O)N(CCNC(=O)C3=COCCO3)C2=O)cc1	2	1	-1	-5	-2	42*	9	/
O=C(O)CSc1nnc(-c2ccc(Cl)cc2Cl)n1-c1ccc(Br)cc1	4	-2	3	-3	0	1	/	/
O=C(NC1=NCCS1)c1ccc(Cl)c(S(=O)(=O)N2CCOCC2)c1	-10	-4	-3	0	3	-8	/	/
C=CCSc1nc(N)c(C#N)c(-c2ccccc2)c1C#N	1	-7	-2	8	14*	2	/	/	LYPLA1 confirm=12
CCOC(=O)N1CCN(c2ncnc3c2[nH]c2ccc(F)cc23)CC1	0	8	-2	-3	-1	-1	/	/
